TRb SRC2 PPI: qHTS for Inhibitors of the Interaction of Thyroid Hormone Receptor and Steroid Receptor Coregulator 2 | Thyroid hormone receptor beta (Homo sapiens), P10828 | Potency, µM (highest dose often 106 µM), for the others: top-dose activity change, negative = inhibition, hits mostly inhibitors | TRbeta-SRC2 peptide binding, fluorescence polarization; receptor liganded with 1 µM T3 | hit rate 0.065% among 280,000;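 further: plate controls were bound peptide for no effect and peptide without receptor for full effect; nearly all actives have a fitted effect of over 50% in size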
Target sequence (P10828 whole entry, looked up): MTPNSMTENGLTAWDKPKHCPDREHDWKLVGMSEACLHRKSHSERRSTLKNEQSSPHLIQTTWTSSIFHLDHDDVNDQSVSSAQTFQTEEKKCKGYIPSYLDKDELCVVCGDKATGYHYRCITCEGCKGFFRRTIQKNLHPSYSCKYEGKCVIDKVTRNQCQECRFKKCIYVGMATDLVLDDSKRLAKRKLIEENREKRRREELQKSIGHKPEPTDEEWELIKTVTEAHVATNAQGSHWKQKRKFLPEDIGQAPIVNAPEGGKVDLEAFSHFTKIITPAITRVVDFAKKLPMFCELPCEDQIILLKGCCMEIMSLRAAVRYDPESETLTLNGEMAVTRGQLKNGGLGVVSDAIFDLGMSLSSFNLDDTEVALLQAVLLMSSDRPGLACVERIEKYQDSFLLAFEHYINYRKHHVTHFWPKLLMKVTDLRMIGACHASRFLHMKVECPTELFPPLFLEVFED
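Binding of a 20-amino-acid Texas Red SRC2 peptide (20 nM) to TRb ligand-binding domain (0.6 uM) with agonist T3 at 1 uM was followed by fluorescence polarization after a 5 hr room-temperature incubation.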
Tau fluor cs: Counterscreen qHTS for Inhibitors of Tau Fibril Formation, Fluorescence Polarization; Potency, µM (series often up to 57.7 µM), for the others: at the top dose activity change, negative = decrease; tau K18 P301L Alexa594 fluorescence, heparin fibrillization; hit rate 0.93% among 280,000; further: nearly all actives have a fitted effect of over 55% in size
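Human K18 P301L tau (15 uM unlabeled plus 0.24 uM Alexa 594-labeled, final) in 100 mM sodium acetate pH 7 was mixed with compound and 20 uM heparin and incubated 6 hr at 37 C.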
Tau ThT inhib: qHTS for Inhibitors of Tau Fibril Formation, Thioflavin T Binding; recombinant tau K18 P301L (four-repeat tau fragment), heparin-induced fibrillization, ThT fluorescence; hit rate 2.1% among 270,000; AID 1460, 2008; Potency, µM (highest dose often 57.4 µM), for inactives: at the highest dose activity, negative = inhibition, actives largely listed as inhibitors; Microtubule-associated protein tau (Homo sapiens), P10636; further: nearly all actives have a fitted effect of over 55% in size
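Aggregation was driven by heparin (20 uM final) acting on recombinant tau […] bearing P301L in 100 mM sodium acetate pH 7; fibrils were detected with Thioflavin T.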
Tau FP inhib: qHTS for Inhibitors of Tau Fibril Formation, Fluorescence Polarization | K18 P301L tau heparin fibrillization, Alexa594 FP, 6 h | Potency, µM (doses to about 57.7 µM), for inactives: at the highest dose activity, negative = inhibition, usual class: inhibitors | hit rate 0.39% among 280,000; further: nearly all actives have a fitted effect of over 55% in size
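Read-out: fluorescence polarization of Alexa 594-labeled tau (0.24 uM), 555 nm excitation, 632 nm emission. Mixtures held 15 uM unlabeled K18 P301L, compound and 20 uM heparin, pH 7 acetate buffer, incubated 6 hr at 37 C.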
TexasRed fluor: Total Fluorescence Counterscreen for Inhibitors of the Interaction of Thyroid Hormone Receptor and Steroid Receptor Coregulator 2; Potency, µM (top dose mostly 106 µM), for inactives: at the top dose fluorescence change, negative = quenching; hit rate 0.29% among 280,000; TRb/SRC2 Texas Red total fluorescence interference; AID 1479, 2009; active means well fitted curve in either direction with a large enough effect; inconclusive means small, poorly fitted or top-dose-only effect
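Human TRb ligand-binding domain at 0.6 uM with 20 nM Texas Red SRC2 peptide in Tris buffer containing 1 uM T3 and 5% DMSO, incubated with compound 5 h at ambient temperature. Total fluorescence (555/632 nm) calculated as parallel + 2 × perpendicular.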
Starred values were filed as active, the others as inactive; u = inconclusive; x = no result given; [ ] = remark or other dose. This is a sample that favours compounds with a hit; in the whole collection about 3% have one here. Unless noted, the call rests on the fitted dose curve; in most records, active means well fitted curve in the direction sought with a large enough effect; inconclusive means small, poorly fitted or top-dose-only effect, or another doubt; inactive means no such curve, though single readings can be large; an effect the other way counts as inactive or inconclusive. Unless noted, on the % scale 0 is the no-effect control and ±100 the full control effect; potency means the concentration at half of the fitted maximal effect.

SMILES	TRb SRC2 PPI	Tau fluor cs	Tau ThT inhib	Tau FP inhib	TexasRed fluor
Cc1ccccc1Nc1c(-c2ccc(O)cc2)nc2c(C)cccn12	2%	25µM*[quencher]	u	8%	-2%
CN(C)c1ccc(-n2cc3c(=O)n(C)c(=O)n(C)c3c2)cc1	-4%	-20%	2.8µM*	3%	-7%
CCC(=O)N1CCN(c2ccc(NC(=O)c3cc4ccccc4o3)cc2)CC1	-10%	u	2.8µM*	2%	-6%
O=C1c2ccccc2-c2onc3c(Oc4ccccc4)cc(O)c1c23	-12%	u	18µM*	-7%	35µM*[fluorescent]
O=C(N=Nc1c(O)n(Cc2ccccc2)c2ccccc12)c1ccncc1	-1%	-11%	16µM*	1%	-14%
O=C(NN1C(=O)/C(=C/c2ccc(O)c([N+](=O)[O-])c2)SC1=S)c1ccccc1Cl	6%	u	4µM*	3%	-6%
CCN1CCOC(=O)C1CC(=O)Nc1cc(C)ccc1OC (stereo not given)	3%	-11%	u	-9%	u
Cc1ccc(CSc2ccc3nnc(CCNS(=O)(=O)c4ccc(C)cc4)n3n2)cc1	2%	-2%	-8%	9%	-2%
COc1ccc(-n2c(C)cc(/C=N/Nc3nnc(C)n3N)c2C)cc1	0%	-27%	28µM*	u	-2%
O=c1c(O)c(-c2ccc(O)c(O)c2)oc2ccccc12	-3%	u	14µM*	10%	-9%
COC(=O)C(N)Cc1ccc(O)cc1 (stereo not given)	8%	-4%	-2%	4%	0%
O=C1/C(=C/c2ccc(F)cc2)SC(=S)N1Nc1ncc(C(F)(F)F)cc1Cl	2%	-26%	u	-14%	-4%
COCCCNC(=O)C1CCN(C(=O)c2ccc(-n3ccc4ccccc43)s2)CC1	-2%	-5%	-1%	3%	0%
Cc1ccc(NC(c2cccc(Cl)c2)c2nnc(-c3ccccc3)o2)cc1F (stereo not given)	-3%	-25%	-9%	-11%	0%
COCCNC(=O)C1CCN(C(=O)c2cc3sccc3n2Cc2ccc(Cl)cc2)CC1	-6%	-29%	-16%	-2%	28µM*[quencher]
COc1ccc(OC)c(NC(=O)c2cc3c(Cl)nc4ccccc4c3s2)c1	-1%	-19%	-6%	9%	-3%
Cc1nc2ccc(N=NC3=C(O)CC(C)(C)CC3=O)cc2s1	-5%	-16%	u	6%	-5%
CCOc1ccc(-c2cc(-c3nc(-c4ccc(OC)c(OC)c4)no3)[nH]n2)cc1	3%	-26%	u	0%	-1%
COc1ccc(/C=N/NC(=O)c2nn(-c3ccc(C)c(C)c3)c(=O)c3ccccc23)cc1	5%	-19%	-20%	-1%	-2%
COC(=O)c1c(NC(=O)Cc2coc3cc(C)ccc23)sc2c1CCC2	20%[53 µM]	u	u	-3%	3.5µM*[quencher]
CCOC(=O)c1sc(NC(=O)Nc2ccccc2)cc1C	7%	14µM*[quencher]	u	u	2%
COc1ccc(NC(=O)c2oc3ccccc3c2NC(=O)COc2ccc(F)cc2)c(OC)c1	-12%	-18%	7%	u	-2%
CC(C)c1ccc(C2NC(=O)c3c(sc4c3CCN(C)C4)N2)cc1 (stereo not given)	-1%	-8%	u	-7%	3%

Source: PubChem BioAssay
